Bioassay records from PubChem BioAssay.
MBNL1 CUG block = MBNL1-poly(CUG) RNA binding inhibition | Q9NR56 | TR-FRET MBNL1-His/biotin-(CUG)12 binding, 665/545 ratio | Potency, µM (doses to about 57.5 µM), for inactives: at the top dose activity change, negative = inhibition, usual class: inhibitors | 280,000 compounds, 0.036% hits; active = well fitted inhibition curve with a large enough effect in the signal ratio, with a control signal flat, not every such curve was filed as active; inconclusive = small, poorly fitted or top-dose-only effect, or effect the other way, or a change in a side signal; inactive = no such curve, though single readings can be large or run the other way; the % refers to the signal ratio; also: potency is read from the fitted curve at half-maximal effect; % is scaled to controls: 0 for no effect and ±100 for the full control effect
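TR-FRET readout: Ex 340 nm, 665/545 nm emission ratio, normalized to buffer-only (basal) and MBNL1-(CUG)12 controls. Complex of MBNL1-His with Biotin-(CUG)12, compounds 92 nM–58 uM, incubated 60 min at room temperature.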
CBFb RUNX1 block = CBF-beta/RUNX1 interaction disruption; AlphaScreen CBFb-His/RUNX1-biotin binding, biochemical; 230,000 tested, under 10 active; Q01196+Q13951; Potency, µM (top dose mostly 59.8 µM), inactives show at the top dose activity, negative = inhibition, actives largely listed as inhibitors; also: % of control where 0% means no effect
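Proteins preincubated together for 20 min at RT before compound addition; 15 min later, nickel and streptavidin beads were added and left 90 min prior to AlphaScreen measurement.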
L3MBTL1 block = L3MBTL1 (human) inhibition; Q9Y468; AlphaScreen L3MBTL1–H3K9me1 peptide binding; Potency, µM (highest dose often 57.1 µM), inactives show at the highest dose activity, negative = inhibition, usual class: inhibitors; 230,000 compounds, 0.66% hits; also: potency is read from the fitted curve at half-maximal effect; % is scaled to controls: 0 for no effect and ±100 for the full control effect; nearly all actives have a fitted effect of over 60% in size
Target sequence (Q9Y468 whole entry, looked up): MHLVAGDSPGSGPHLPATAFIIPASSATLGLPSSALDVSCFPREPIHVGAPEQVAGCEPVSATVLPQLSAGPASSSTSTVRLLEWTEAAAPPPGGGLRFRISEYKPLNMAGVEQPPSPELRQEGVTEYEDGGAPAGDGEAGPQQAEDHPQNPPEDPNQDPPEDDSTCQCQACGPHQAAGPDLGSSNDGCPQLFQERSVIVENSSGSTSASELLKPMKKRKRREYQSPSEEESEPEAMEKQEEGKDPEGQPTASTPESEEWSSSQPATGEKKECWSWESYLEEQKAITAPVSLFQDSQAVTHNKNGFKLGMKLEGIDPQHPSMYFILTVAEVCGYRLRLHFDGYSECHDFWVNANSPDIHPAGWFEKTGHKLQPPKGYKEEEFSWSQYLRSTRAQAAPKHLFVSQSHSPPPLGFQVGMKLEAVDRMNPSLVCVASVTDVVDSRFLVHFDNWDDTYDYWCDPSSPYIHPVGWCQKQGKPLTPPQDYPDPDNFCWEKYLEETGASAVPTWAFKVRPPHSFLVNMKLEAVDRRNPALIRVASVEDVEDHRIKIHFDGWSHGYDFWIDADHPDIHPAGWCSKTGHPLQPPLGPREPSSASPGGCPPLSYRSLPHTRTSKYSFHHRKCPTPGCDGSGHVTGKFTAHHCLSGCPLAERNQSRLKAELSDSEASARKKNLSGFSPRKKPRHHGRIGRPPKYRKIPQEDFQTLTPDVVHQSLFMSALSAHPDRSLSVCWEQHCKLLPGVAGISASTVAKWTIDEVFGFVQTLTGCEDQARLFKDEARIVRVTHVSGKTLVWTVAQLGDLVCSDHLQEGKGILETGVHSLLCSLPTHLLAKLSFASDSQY
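First, the protein-peptide complex forms for 30 min at room temperature (L3MBTL1 50 nM, biotinylated H3K9me1 peptide 75 nM). Next, compounds are pin-transferred and incubated 30 min. Finally, AlphaScreen beads are added and read after 30 min.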
Six1-Eya2 blk = inhibitors of human Six1/Eya2 interaction | activity change, % (no concentration beside the values) | Q15475+O00167 | AlphaScreen GST-Six1/His-Eya2 binding, biochemical; stronger effect = lower value | 360,000 compounds, 0.56% hits | AID 651725; in the data active = activity change below about -65%; inconclusive = mostly about -30% to -63%; also: % is scaled to controls: 0 for no effect and ±100 for the full control effect
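Homogeneous AlphaScreen proximity assay pairing GST-Six1 with His-tagged Eya2 (added as 5X mix: 250 nM and 500 nM) in 50 mM Tris pH 8.0, 300 mM NaCl, 1 mM TCEP. Glutathione donor and nickel acceptor beads; 1 h, 37 °C, dark.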
Eya2 inh = blocks the phosphatase activity of human Eya2. O00167. recombinant Eya2, OMFP fluorescence dephosphorylation (OMFP is methylfluorescein phosphate). Potency, µM (highest dose often 76.9 µM), inactives show at the top dose activity, negative = inhibition, hits mostly inhibitors. 330,000 compounds, 0.006% hits; also: potency is read from the fitted curve at half-maximal effect; % is scaled to controls: 0 for no effect and ±100 for the full control effect
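Eya2 protein (added as 0.2 uM solution) was preincubated with compound for 10 min at ambient temperature in 50 mM HEPES pH 7.5, 50 mM NaCl, 5 uM MgCl2, 0.05% BSA, 1 mM DTT. OMFP (added at 50 uM) then reacted 10 min; fluorescence read at 485/525 nm.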
CtBP-E1A inh = inhibitors of CtBP/E1A interaction | AlphaScreen GST-E1A/His-CtBP binding, 1536-well; stronger effect = lower value | activity change, % (test concentration not listed) | 340,000 compounds, 0.49% hits; in the data active = activity change below about -65%; inconclusive = mostly about -30% to -63%; also: % is scaled to controls: 0 for no effect and ±100 for the full control effect
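Protein mix (5X: 125 nM each GST-E1A, His-CtBP) was incubated with pinned compound 2 h at 37 deg C in dark, in 50 mM Tris pH 8.0 buffer with 300 mM NaCl. Glutathione donor and nickel acceptor beads followed; AlphaScreen signal read after 1 h.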
* marks the source's active call; other numbers are inactive results. An excerpt weighted towards active compounds, which were near 0.89% of everything screened. Unless noted, calls follow the shape of the dose curve; as a rule, active = well fitted curve in the direction sought with a large enough effect; inconclusive = small, poorly fitted or top-dose-only effect, or another doubt; inactive = no such curve, though single readings can be large; an effect the other way counts as inactive or inconclusive.

Results for O=C(CNC(=O)c1ccncc1)N/N=C/c1cc(Br)ccc1O ?
CBFb RUNX1 block: -4%; L3MBTL1 block: 12%; Six1-Eya2 blk: inconclusive; Eya2 inh: 0%; CtBP-E1A inh: -66*

How did CC1CCCCC1NC(=O)c1cc(Cl)nc2ccccc12 (stereo not drawn) do in these assays?
Six1-Eya2 blk: 4; CtBP-E1A inh: 2

What do the screens show for `COc1ccc(S(=O)(=O)Cc2ccc(C(=O)N3CCN(Cc4ccccc4)CC3)o2)cc1`?
MBNL1 CUG block: -1%; CBFb RUNX1 block: 13%; L3MBTL1 block: -5%; Six1-Eya2 blk: 7; Eya2 inh: 3%; CtBP-E1A inh: -1

How did Cc1nc(N)sc1C(=O)N/N=C/c1ccc([N+](=O)[O-])cc1 do in these assays?
MBNL1 CUG block: 14%; CBFb RUNX1 block: 25%; Six1-Eya2 blk: 17; Eya2 inh: -2%; CtBP-E1A inh: 13

What do the screens show for `Cc1cccnc1NCc1ccc(O)c2ncccc12`?
MBNL1 CUG block: 26%; CBFb RUNX1 block: -17%; L3MBTL1 block: 28µM*; Six1-Eya2 blk: -90*; Eya2 inh: 17%; CtBP-E1A inh: -91*

What do the screens show for `COc1ccc(C(=O)N/N=C/c2cc(Br)ccc2O)cc1OC`?
MBNL1 CUG block: 0%; CBFb RUNX1 block: -20%; L3MBTL1 block: -15%; Six1-Eya2 blk: -68*; Eya2 inh: inconclusive; CtBP-E1A inh: -91*

What do the screens show for `O=C(c1coc(=O)c(Br)c1)N1CCOCC1`?
MBNL1 CUG block: inconclusive; CBFb RUNX1 block: -20%; L3MBTL1 block: 14µM*; Six1-Eya2 blk: -6; Eya2 inh: 19%; CtBP-E1A inh: 4

How did COc1ccc(Cl)cc1C(Nc1cccnc1)c1ccc2cccnc2c1O (stereo not drawn) do in these assays?
MBNL1 CUG block: 21%; L3MBTL1 block: -15%; Six1-Eya2 blk: inconclusive; Eya2 inh: -8%; CtBP-E1A inh: -67*

How did CCN(CC)c1ccc(/C=N/NC(=O)c2ccc3nc[nH]c3c2)c(O)c1 do in these assays?
MBNL1 CUG block: inconclusive; CBFb RUNX1 block: inconclusive; Six1-Eya2 blk: inconclusive; Eya2 inh: 4%; CtBP-E1A inh: -75*

Results for Cc1cccc(NS(=O)(=O)c2ccc3[nH]c(=O)oc3c2)c1C ?
L3MBTL1 block: 10%; Six1-Eya2 blk: 6; Eya2 inh: -5%; CtBP-E1A inh: 9

How did CCn1c(SCc2nc3sc(C(=O)O)c(C)c3c(=O)[nH]2)nc2ccccc21 do in these assays?
MBNL1 CUG block: 4%; CBFb RUNX1 block: inconclusive; Six1-Eya2 blk: -68*; Eya2 inh: -13%; CtBP-E1A inh: -8

How did O=[N+]([O-])c1ccc(Br)c(CN2CCN(c3ncc(Cc4ccccc4)cn3)CC2)c1 do in these assays?
Six1-Eya2 blk: -29; CtBP-E1A inh: -17

What do the screens show for `Cc1ccc2c(C)c(C)c(=O)n(C)c2c1`?
Six1-Eya2 blk: -1; CtBP-E1A inh: 3

How did COc1ccc(-c2csc(C3=C(O)CN(C(C)C)C3=N)n2)cc1OC do in these assays?
MBNL1 CUG block: 10%; CBFb RUNX1 block: -5%; L3MBTL1 block: -25%; Six1-Eya2 blk: inconclusive; Eya2 inh: -8%; CtBP-E1A inh: -77*

Results for Cc1sc2ncnc(N/N=C/c3cccc(O)c3)c2c1C ?
MBNL1 CUG block: inconclusive; CBFb RUNX1 block: -15%; L3MBTL1 block: 7%; Six1-Eya2 blk: inconclusive; Eya2 inh: -5%; CtBP-E1A inh: -24

What do the screens show for `CN(CCCNC(=O)c1ccc(/C=N/O)nc1)CCCN(C)Cc1ccccc1`?
MBNL1 CUG block: -7%; CBFb RUNX1 block: -3%; L3MBTL1 block: -10%; Six1-Eya2 blk: inconclusive; Eya2 inh: 17%; CtBP-E1A inh: inconclusive
